Consider 40 compounds from PubChem BioAssay AID602477 (National Center for Advancing Translational Sciences (NCATS), 2012).

Results filed as inconclusive are left out. The source made the active and inactive calls. Calls come from the whole dose curve; as a rule, active = well fitted activation curve with a large enough effect; inconclusive = small, poorly fitted or top-dose-only effect; inactive = no such curve, though single readings can be large or run the other way.

The test is described as follows: FLuc inhibitory activity for the follow-up compounds in a cell-based assay to assess the activity of miR-21. To be noted: HeLa miR-21-FLuc reporter, luciferase luminescence, 48 h; series mostly up to 38.3 µM. The source says: NCGC Assay Overview: Firefly (Photinus pyralis) luciferase is one of the most commonly used transcriptional reporters. It is considered one of the more dynamically responsive reporters - that is, responsive to changes in reporter transcription - as it requires no post-translational modifications and is enzymatically active directly after protein synthesis (Wood, 1998). With no endogenous expression in mammalian cells and without the requirement of external excitation, it offers very little background signal, thus generally providing excellent signal to background for most assays. Previous profiling work to determine the prevalence of compounds that affect FLuc enzymatic activity (PubChem AID 411) identified that ~3% of the MLSMR library (then at ~72K) inhibited FLuc (Auld et al., 2008). […] Of the compounds identified in this profile that inhibited FLuc, 151 compounds were selected for further analysis, in an effort to better understand their mode of inhibiting FLuc. The assay described here was to determine the activity of the compounds in a cell-based firefly luciferase reporter gene assay originally designed to identify antagonists of miR-21. Compounds that inhibit miR-21 or compounds that stabilize FLuc intracellularly are identified as active compounds in the assay.
NCGC Assay Protocol Summary: Reagents: In-house detection reagent: 300mM Tris-HCl, 300mM Trizma base, 300mM MgCl, 1% Triton-X100, 5mM DTT, 500uM Coenzyme A trilithium salt (Sigma #C3019),450uM ATP (Sigma #A7699), 1mM D-luciferin sodium salt monohydrate (Biosynth #L8240) HeLa cells stably expressing firefly luciferase (FLuc) under the control of a CMV promoter (upstream) and a miR-21 binding sequence directly downstream of the gene. These cells endogenously express miR-21. Control compounds used were two known firefly luciferase inhibitors (3-(5-(3-chlorophenyl)-1,2,4-oxadiazol-3-yl)benzoic acid and 5-(2-fluorophenyl)-3-phenyl-1,2,4-oxadiazole), and DMSO. Assay Summary: 6uL of HeLa miR-21-FLuc cells in assay buffer (DMEM, Invitrogen #21063-029; 10% FBS, HyClone #SH30071.03) were dispensed at 2000cells/well (3.3 x 10^5 cells/mL) into Greiner solid-white TC-treated 1536-well plates using a Multidrop Combi (Thermo Fisher Scientific). Plates were incubated for one hour at 37 degree Celsius, 95% humidity, 5% CO2. These assay plates were then treated with 23nL of compound or DMSO using a Kalypsys pin tool, which allows for delivery of a 12-point titration of each compound to the assay plate, with a final compound concentration ranging from approximately ~38uM to 0.2nM. Assay plates were then incubated for 48 hours. After incubation, plates were allowed to come to RT for one hour prior to delivery of 3uL of 3X luciferase detection reagent. After a 15 minute incubation to allow for cell lysis, luciferase activity was measured using a ViewLux CCD imager (PerkinElmer), with an average exposure time of 2-12 seconds.
Turning to `O=C(Nc1ccccc1C(=O)O)c1cccc(NC(=O)c2ccccc2Br)c1`, the Potency result was “inactive”.
`COc1ccc(C(=O)Nc2ccccc2C(=O)Nc2ccccc2C(=O)O)cc1`: the Potency was 8.95 µM (active).
Take `COc1ccc2nc(NC(=O)c3cccc(S(=O)(=O)N4CCOCC4)c3)sc2c1`: the Potency is 7.11 µM (active).
Turning to `COc1ccc(Br)cc1C(=O)Nc1ccc(C(=O)O)cc1`, the Potency is 7.98 µM (active).
On to `CCOc1ccc(C(=O)Nc2cccc(C(=O)O)c2)cc1Cl`, for which the Potency is 0.356 µM (active).
For `Cc1ccc(S(=O)(=O)N2CCOCC2)cc1C(=O)Nc1ccccc1C(=O)O` the value was “inactive”; for `COc1cccc(-c2nc3ccccc3s2)c1`, 0.252 µM (active).
As to `COc1c(C)cccc1C(=O)Nc1ccc(-c2nc3ccccc3s2)c(Cl)c1`, the Potency is 22.5 µM (active).
For `CCOc1ccc2nc(NC(=O)c3ccoc3C)sc2c1` the value was 0.1 µM (active).
For the compound `CC(C)c1ccc(-c2nc3ccccc3s2)cc1`, the Potency is 0.0252 µM (active).
For `COc1ccc2nc(NC(=O)CCc3ccc(OC)c(OC)c3)sc2c1` the value was 12.6 µM (active); for `Nc1ccc(-c2nc3cc(N)ccc3s2)cc1`, 2.25 µM (active).
For `CC(C)c1ccc(C(=O)Nc2ccc(-c3nc4ccccc4s3)c(Cl)c2)cc1`, the Potency is 7.98 µM (active).
For `Cc1ccc(C(=O)Nc2cccc(C(=O)O)c2)cc1S(=O)(=O)N1CCCCC1` the value was 0.565 µM (active); for `Oc1ccc(-c2nc3ccccc3s2)c(O)c1`, 11.3 µM (active).
For `O=C(Nc1ccccc1C(=O)O)c1cc(S(=O)(=O)Nc2ccccc2)ccc1Cl` the value was “inactive”; for `O=C(Nc1cccc(-c2nc3ccccc3s2)c1)C1=COCCO1`, 12.6 µM (active).
As for `Cc1c(NC(=O)c2cc(-n3cnnc3)ccc2Cl)cccc1-c1nc2ccccc2s1`, the Potency is 2.83 µM (active).
For the compound `Nc1cccc(-c2nc3ccc(N)cc3s2)c1`, the Potency is 1.79 µM (active).
In the case of `Nc1ccc(-c2nc3ccc(N)cc3s2)cc1`, the Potency was 0.283 µM (active).
For `Cc1c(NS(C)(=O)=O)cccc1-c1nc2ccccc2s1`, the Potency was 4 µM (active).
`O=C(Nc1ccccc1C(=O)O)c1ccc(Cl)c(S(=O)(=O)N2CCOCC2)c1`: the Potency was 12.6 µM (active).
`O=C(Cc1ccccc1)Nc1ccc(C(=O)Nc2ccccc2C(=O)O)cc1`: the Potency entry is “inactive”.
As for `O=C(Nc1ccccc1C(=O)O)c1ccc(NC(=O)C2CCCCC2)cc1`, the Potency entry is “inactive”.
For `COc1cc(OC)cc(-c2nc3ccccc3s2)c1`, the Potency was 3.56 µM (active).
Take `CCOc1ccc2nc(NC(=O)c3ccccc3)sc2c1`: the Potency was 0.1 µM (active).
For the compound `Cc1ccc2nc(-c3ccc(N)cc3)sc2c1`, the Potency is 0.0356 µM (active).
Consider `COc1ccc2nc(NC(=O)Cc3cccs3)sc2c1`, for which the Potency was 2.83 µM (active).
For `Nc1ccc2nc(-c3ccc(O)cc3)sc2c1` the value was 0.4 µM (active); for `O=C(O)c1ccc(NC(=O)c2cc(S(=O)(=O)N3CCCCC3)c(Cl)cc2Cl)cc1`, “inactive”; for `CC(C)C(=O)Nc1cccc(C(=O)Nc2ccccc2C(=O)O)c1`, “inactive”.
For the compound `Cc1ccc(C(=O)Nc2cccc(C(=O)O)c2)cc1S(=O)(=O)N1CCCC1`, the Potency was 1 µM (active).
In the case of `O=C(O)c1cccc(NC(=O)c2cccc(S(=O)(=O)N3CCCCC3)c2)c1`, the Potency is 14.2 µM (active).
`COc1ccc2nc(NC(=O)c3cnccn3)sc2c1`: the Potency was 0.2 µM (active).
For `CCOc1ccc2nc(NC(=O)Cc3cccs3)sc2c1`, the Potency was 3.56 µM (active).
For `O=C(Nc1ccccc1C(=O)O)c1cccc(C(=O)Nc2ccccc2C(=O)O)c1` the value was “inactive”; for `COc1ccc2nc(NC(=O)c3ccco3)sc2c1`, 0.1 µM (active); for `O=C(O)c1cccc(NC(=O)c2cccc(S(=O)(=O)N3CCc4ccccc4C3)c2)c1`, “inactive”.
In the case of `C/C(=N\NC(=O)c1ccccc1NC(=O)c1ccc(Cl)cc1)c1ccncc1`, the Potency is 0.0449 µM (active).
Take `COc1ccc2nc(NC(=O)c3ccc4ncsc4c3)sc2c1`: the Potency was 2.83 µM (active).
